Experimental data published in the supplement of paper PMC6089552.
Out of some 3,200 compounds screened, about 300 (9.4%) showed activity. Many of the other results were omitted from the sample, so actives are more common in it than they were.

Test system: A673/TR/shEF
Assay: cell viability (LOESS-normalised, relative to median of negative controls) (log2 ratio); higher = more viable cells (less compound effect), active = hit call of the paper (over 3 MAD below the median)
Conditions: treatment time: 72 h
Summary of the method: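 Viability of A673/TR/shEF Ewing sarcoma cells was determined by CellTiter-Glo luminescence. The cells, at 1,500 per well in 384-well plates, were grown with or without doxycycline from 24 h before compound addition to switch on EWS-FLI1 shRNA knockdown, then exposed for three days to library compounds at two or more concentrations or to DMSO controls. Signals were LOESS-corrected plate by plate, normalised to the negative-control median and log2-transformed.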

[1] = 0.25 µM, library screen: screen1, EWS-FLI1 expression: high (no doxycycline)
[2] = 0.25 µM, library screen: screen1, EWS-FLI1 expression: low (doxycycline-induced shRNA knockdown)
[3] = 2.5 µM, library screen: screen1, EWS-FLI1 expression: high (no doxycycline)
[4] = 2.5 µM, library screen: screen1, EWS-FLI1 expression: low (doxycycline-induced shRNA knockdown)
[5] = 0.25 µM, library screen: screen2, EWS-FLI1 expression: high (no doxycycline)
[6] = 0.25 µM, library screen: screen2, EWS-FLI1 expression: low (doxycycline-induced shRNA knockdown)
[7] = 2.5 µM, library screen: screen2, EWS-FLI1 expression: high (no doxycycline)
[8] = 2.5 µM, library screen: screen2, EWS-FLI1 expression: low (doxycycline-induced shRNA knockdown)
[9] = 0.103 µM, library screen: screen3, EWS-FLI1 expression: high (no doxycycline)
[10] = 0.103 µM, library screen: screen3, EWS-FLI1 expression: low (doxycycline-induced shRNA knockdown)
[11] = 0.308 µM, library screen: screen3, EWS-FLI1 expression: high (no doxycycline)
[12] = 0.308 µM, library screen: screen3, EWS-FLI1 expression: low (doxycycline-induced shRNA knockdown)
[13] = 0.926 µM, library screen: screen3, EWS-FLI1 expression: high (no doxycycline)
[14] = 0.926 µM, library screen: screen3, EWS-FLI1 expression: low (doxycycline-induced shRNA knockdown)
[15] = 2.8 µM, library screen: screen3, EWS-FLI1 expression: high (no doxycycline)
[16] = 2.8 µM, library screen: screen3, EWS-FLI1 expression: low (doxycycline-induced shRNA knockdown)
[17] = 8.3 µM, library screen: screen3, EWS-FLI1 expression: high (no doxycycline)
[18] = 8.3 µM, library screen: screen3, EWS-FLI1 expression: low (doxycycline-induced shRNA knockdown)
[19] = 25 µM, library screen: screen3, EWS-FLI1 expression: high (no doxycycline)
[20] = 25 µM, library screen: screen3, EWS-FLI1 expression: low (doxycycline-induced shRNA knockdown)

Measured: cell viability (log2)

COc1ccc(S(=O)(=O)N(CCO)c2ccccc2CN(C)C/C=C/c2ccc(Cl)cc2)cc1
inactive: 0.025 µM, library screen: screen1, EWS-FLI1 expression: high (no doxycycline) 0.202 | 0.025 µM, library screen: screen1, EWS-FLI1 expression: low (doxycycline-induced shRNA knockdown) -0.0138 | [1] 0.226 | [2] 0.0804 | [4] -0.0574
active: [3] -0.284 | 25 µM, library screen: screen1, EWS-FLI1 expression: high (no doxycycline) -1.32 | 25 µM, library screen: screen1, EWS-FLI1 expression: low (doxycycline-induced shRNA knockdown) -0.531

CC(=O)OCC(OC(C)=O)C(OC(C)=O)C(OC(C)=O)C(OC(C)=O)C(COC(C)=O)OC(C)=O (stereo unspecified)
inactive: [1] 0.1 | [2] 0.086 | [3] 0.176 | [4] -0.0056

CCn1cc(C(=O)O)c(=O)c2ccc(Cc3ccccc3)nc21
inactive: [5] 0.215 | [6] 0.061 | [7] 0.162 | [8] 0.124

COc1cc(CN2CCN(Cc3ccc([N+](=O)[O-])cc3)CC2)c([N+](=O)[O-])cc1OC
inactive: [1] 0.132 | [2] 0.09 | [3] 0.0515 | [4] 0.104

CC1(C)C[C@@H]2C(=O)CC[C@@H]3O[C@]3(C)CC[C@H]21
inactive: [1] 0.14 | [2] 0.0852 | [3] 0.132 | [4] 0.0776

CC1=C2C(=CO[C@H](C)[C@H]2C)C(=O)C(C(=O)O)=C1O
inactive: [1] 0.0243 | [2] 0.0421 | [3] 0.12 | [4] 0.0982

Cc1c(OCC(F)(F)F)ccnc1C[S+]([O-])c1nc2ccccc2[nH]1 (stereo unspecified)
active: [19] -0.241
inactive: [9] 0.0918 | [10] 0.101 | [1] 0.136 | [2] 0.0633 | [5] 0.166 | [6] 0.0843 | [11] 0.0516 | [12] 0.0264 | [13] 0.0709 | [14] 0.0884 | [3] 0.133 | [4] 0.126 | [7] 0.122 | [8] 0.0984 | [15] 0.0259 | [16] 0.0107 | [17] -0.0254 | [18] 0.0817 | [20] 0.0393

COc1ccc2nc([S@@+]([O-])Cc3ncc(C)c(OC)c3C)[nH]c2c1
inactive: [9] 0.0353 | [10] -0.0468 | [11] 0.00454 | [12] 2e-05 | [13] -0.0308 | [14] -0.0128 | [15] -0.0416 | [16] 0.00305 | [17] 0.0504 | [18] 0.0301 | [19] -0.0361 | [20] -0.0116

COc1ccc2nc([S+]([O-])Cc3ncc(C)c(OC)c3C)[nH]c2c1 (stereo unspecified)
inactive: [9] 0.0555 | [10] 0.0372 | [11] -0.0266 | [12] 0.0199 | [13] -0.0106 | [14] 0.0522 | [15] -0.0439 | [16] 0.0389 | [17] -0.0449 | [18] 0.0231 | [19] -0.03 | [20] -0.014

COC(=O)C[C@H]1C(C)(C)[C@@H](OC(C)=O)[C@@H]2CC3C4CC(=O)O[C@@H](c5ccoc5)[C@]4(C)CCC3[C@@]1(C)C2=O (stereo partly specified)
inactive: [1] 0.0705 | [2] 0.0161 | [3] 0.14 | [4] 0.112

C=C1CCC(=O)C(C)CCC2C1CC2(C)C (stereo unspecified)
inactive: [1] 0.0584 | [2] -0.00925 | [3] 0.119 | [4] -0.105

COc1ccc(-c2oc3cc(O[C@@H]4O[C@H](CO)[C@@H](O)[C@H](O)[C@H]4O)c(OC)c(O)c3c(=O)c2OC)cc1O
inactive: [1] 0.0438 | [2] 0.127 | [3] 0.0949 | [4] 0.0982

O=C(O)C1CN(CCCP(=O)(O)O)CCN1 (stereo unspecified)
inactive: [5] 0.0853 | [6] 0.0707 | [7] 0.0988 | [8] 0.109

CCN(CC)CC(=O)Nc1c(C)cccc1C
inactive: [9] 0.148 | [10] 0.0138 | [1] 0.147 | [2] 0.00307 | [5] 0.111 | [6] 0.106 | [11] 0.0507 | [12] 0.127 | [13] 0.13 | [14] 0.0501 | [3] 0.157 | [4] 0.131 | [7] 0.0975 | [8] 0.0477 | [15] 0.00489 | [16] 0.0234 | [17] 0.0246 | [18] 0.018 | [20] 0.0253
active: [19] -0.278

Cc1cccc(C)c1NC(=O)C[N+](C)(C)C
inactive: [5] 0.174 | [6] 0.0998 | [7] 0.0786 | [8] 0.0656

CC[N+](CC)(CC)CC(=O)Nc1c(C)cccc1C
inactive: [5] 0.105 | [6] 0.169 | [7] 0.0372 | [8] 0.0518
